Assay [1] is described as follows: CEETOX_H295R_PROG: CeeTox H295R High-throughput Steroidogenesis Assay for Progesterone (PROG) (AID 2283442).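 As to AC50: human H295R adrenal cells primed with 10 µM forskolin before dosing; progesterone secreted into medium by H295R cells measured by HPLC-MS/MS.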 Particulars: actives raise or lower the signal. In short, it runs like this:
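Steps: seed H295R cells and let them adhere overnight; prime 48 h with 10 uM forskolin; dose with compound in DMSO at 0.1% final for 48 h; extract medium steroids with MTBE; measure progesterone by LC-MS/MS. MTT viability was run in the same wells.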

Read-out in assay [2]: Tumor necrosis factor receptor superfamily member 6 (Homo sapiens) (UniProt P25445)
Nature of the assay: LTEA_HepaRG_FAS: Life Technologies and Expression Analysis (LTEA) Assay for Fas cell surface death receptor (FAS) using HepaRG (AID 2283447). Particulars: mRNA level, 48 h; actives raise or lower the signal. An outline of the steps:
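Differentiated human HepaRG cells, pre-cultured 48 h, were exposed in duplicate for 48 h to 8-point half-log concentrations (top 100 uM, 0.5% DMSO) in serum-free induction medium; FAS mRNA measured by qRT-PCR, normalized to ACTB/GAPDH/POLR2A, bidirectional fit versus DMSO.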

Read-out in assay [3]: Fatty acid synthase (Homo sapiens) (UniProt P49327)
Kind of assay: LTEA_HepaRG_FASN: Life Technologies and Expression Analysis (LTEA) Assay for Fatty Acid Synthase (FASN) using HepaRG (AID 2283448). Particulars: mRNA level, 48 h; actives raise or lower the signal. An outline of the steps: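 FASN expression changes, up or down relative to 0.5% DMSO, were measured by qRT-PCR in human HepaRG cells after 48 h treatment with chemicals at eight concentrations (half-log steps from 100 uM).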

Read-out in assay [4]: Cyclin D2 (CCND2), CCND2 (gene 894)
Kind of assay: LTEA_HepaRG_CCND2: Life Technologies and Expression Analysis (LTEA) Assay for Cyclin D2 (CCND2) using HepaRG (AID 2283449).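 Also: CCND2 transcript measured by TaqMan qRT-PCR and normalised to three housekeeping genes.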 The following applies: mRNA level, 48 h; actives raise or lower the signal. An outline of the steps:
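Differentiated human HepaRG cells were exposed for 48 h in serum-free induction medium to eight half-log concentrations topping at 100 uM (0.5% DMSO vehicle). CCND2 mRNA was quantified by TaqMan qRT-PCR, normalised to ACTB, GAPDH and POLR2A, and fitted bidirectionally against DMSO.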

Read-out in assay [5]: Cyclin Dependent Kinase Inhibitor 1A (CDKN1A), CDKN1A (gene 1026)
Kind of assay: LTEA_HepaRG_CDKN1A: Life Technologies and Expression Analysis (LTEA) Assay for Cyclin Dependent Kinase Inhibitor 1A (CDKN1A) using HepaRG (AID 2283450). The following applies: mRNA level, 48 h; actives raise or lower the signal. In short, it runs like this:
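Read-out is CDKN1A mRNA by TaqMan qRT-PCR, normalized to three housekeeping genes and fitted in both directions against the DMSO baseline. Human HepaRG cells were treated 48 h with test chemicals up to 100 uM in half-log steps, 0.5% DMSO.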

Read-out in assay [6]: Cyclin D1 (CCND1), CCND1 (gene 595)
Kind of assay: LTEA_HepaRG_CCND1: Life Technologies and Expression Analysis (LTEA) Assay for Cyclin D1 (CCND1) using HepaRG (AID 2283451). Particulars: mRNA level, 48 h; actives raise or lower the signal. An outline of the steps:
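HepaRG plated 48 h, medium switched to serum-free induction medium, chemicals added in duplicate (top 100 uM, half-log steps, 0.5% DMSO) for 48 h, cells lysed, RNA measured by TaqMan qRT-PCR.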

Read-out in assay [7]: catalase (CAT), CAT (gene 847)
Kind of assay: LTEA_HepaRG_CAT: Life Technologies and Expression Analysis (LTEA) Assay for catalase (CAT) using HepaRG (AID 2283452).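 As to AC50: TaqMan qRT-PCR signal normalized to ACTB GAPDH and POLR2A housekeeping genes.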 Particulars: mRNA level, 48 h; actives raise or lower the signal. In short, it runs like this: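 Differentiated HepaRG cells in serum-free induction medium were dosed 48 h in duplicate, eight half-log concentrations from 100 uM in 0.5% DMSO. Transcript measured by TaqMan qRT-PCR, normalised to ACTB/GAPDH/POLR2A, fitted bidirectionally against DMSO.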

Read-out in assay [8]: flavin-containing dimethylaniline monooxygenases 3 (FMO3), FMO3 (gene 2328)
Nature of the assay: LTEA_HepaRG_FMO3: Life Technologies and Expression Analysis (LTEA) Assay for flavin-containing dimethylaniline monooxygenases 3 (FMO3) using HepaRG (AID 2283453). Particulars: mRNA level, 48 h; actives raise or lower the signal. An outline of the steps:
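Differentiated HepaRG cells in serum-free induction medium, exposed 48 h in duplicate to 8 half-log concentrations up to 100 uM in 0.5% DMSO. FMO3 mRNA by qRT-PCR, normalized to ACTB, GAPDH, POLR2A; bidirectional fit vs DMSO.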

Read-out in assay [9]: Cytochrome P450 (CYP1A1), CYP1A1 (gene 1543)
Nature of the assay: LTEA_HepaRG_CYP1A1: Life Technologies and Expression Analysis (LTEA) Assay for Cytochrome P450 (CYP1A1) using HepaRG (AID 2283454). Particulars: mRNA level, 48 h; actives raise or lower the signal. An outline of the steps: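 HepaRG, 48 h post-plating switched to serum-free induction medium; 8-pt conc-response (top 100 uM, half-log, 0.5% DMSO), duplicates, 48 h. Lysis in RLT, TaqMan qRT-PCR for CYP1A1; gain or loss vs DMSO.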

Structures are written as SMILES. Activity calls are given as the source filed them. The calls were made as follows: active = hit-call score of the fitted dose curve at least 0.9, where 1 is the maximum; inactive = score below 0.9.

For orientation: AC50 means the midpoint of the concentration-response curve, whichever way the signal moves.

Fatty acid synthase (Homo sapiens), sequence (P49327 whole entry, looked up): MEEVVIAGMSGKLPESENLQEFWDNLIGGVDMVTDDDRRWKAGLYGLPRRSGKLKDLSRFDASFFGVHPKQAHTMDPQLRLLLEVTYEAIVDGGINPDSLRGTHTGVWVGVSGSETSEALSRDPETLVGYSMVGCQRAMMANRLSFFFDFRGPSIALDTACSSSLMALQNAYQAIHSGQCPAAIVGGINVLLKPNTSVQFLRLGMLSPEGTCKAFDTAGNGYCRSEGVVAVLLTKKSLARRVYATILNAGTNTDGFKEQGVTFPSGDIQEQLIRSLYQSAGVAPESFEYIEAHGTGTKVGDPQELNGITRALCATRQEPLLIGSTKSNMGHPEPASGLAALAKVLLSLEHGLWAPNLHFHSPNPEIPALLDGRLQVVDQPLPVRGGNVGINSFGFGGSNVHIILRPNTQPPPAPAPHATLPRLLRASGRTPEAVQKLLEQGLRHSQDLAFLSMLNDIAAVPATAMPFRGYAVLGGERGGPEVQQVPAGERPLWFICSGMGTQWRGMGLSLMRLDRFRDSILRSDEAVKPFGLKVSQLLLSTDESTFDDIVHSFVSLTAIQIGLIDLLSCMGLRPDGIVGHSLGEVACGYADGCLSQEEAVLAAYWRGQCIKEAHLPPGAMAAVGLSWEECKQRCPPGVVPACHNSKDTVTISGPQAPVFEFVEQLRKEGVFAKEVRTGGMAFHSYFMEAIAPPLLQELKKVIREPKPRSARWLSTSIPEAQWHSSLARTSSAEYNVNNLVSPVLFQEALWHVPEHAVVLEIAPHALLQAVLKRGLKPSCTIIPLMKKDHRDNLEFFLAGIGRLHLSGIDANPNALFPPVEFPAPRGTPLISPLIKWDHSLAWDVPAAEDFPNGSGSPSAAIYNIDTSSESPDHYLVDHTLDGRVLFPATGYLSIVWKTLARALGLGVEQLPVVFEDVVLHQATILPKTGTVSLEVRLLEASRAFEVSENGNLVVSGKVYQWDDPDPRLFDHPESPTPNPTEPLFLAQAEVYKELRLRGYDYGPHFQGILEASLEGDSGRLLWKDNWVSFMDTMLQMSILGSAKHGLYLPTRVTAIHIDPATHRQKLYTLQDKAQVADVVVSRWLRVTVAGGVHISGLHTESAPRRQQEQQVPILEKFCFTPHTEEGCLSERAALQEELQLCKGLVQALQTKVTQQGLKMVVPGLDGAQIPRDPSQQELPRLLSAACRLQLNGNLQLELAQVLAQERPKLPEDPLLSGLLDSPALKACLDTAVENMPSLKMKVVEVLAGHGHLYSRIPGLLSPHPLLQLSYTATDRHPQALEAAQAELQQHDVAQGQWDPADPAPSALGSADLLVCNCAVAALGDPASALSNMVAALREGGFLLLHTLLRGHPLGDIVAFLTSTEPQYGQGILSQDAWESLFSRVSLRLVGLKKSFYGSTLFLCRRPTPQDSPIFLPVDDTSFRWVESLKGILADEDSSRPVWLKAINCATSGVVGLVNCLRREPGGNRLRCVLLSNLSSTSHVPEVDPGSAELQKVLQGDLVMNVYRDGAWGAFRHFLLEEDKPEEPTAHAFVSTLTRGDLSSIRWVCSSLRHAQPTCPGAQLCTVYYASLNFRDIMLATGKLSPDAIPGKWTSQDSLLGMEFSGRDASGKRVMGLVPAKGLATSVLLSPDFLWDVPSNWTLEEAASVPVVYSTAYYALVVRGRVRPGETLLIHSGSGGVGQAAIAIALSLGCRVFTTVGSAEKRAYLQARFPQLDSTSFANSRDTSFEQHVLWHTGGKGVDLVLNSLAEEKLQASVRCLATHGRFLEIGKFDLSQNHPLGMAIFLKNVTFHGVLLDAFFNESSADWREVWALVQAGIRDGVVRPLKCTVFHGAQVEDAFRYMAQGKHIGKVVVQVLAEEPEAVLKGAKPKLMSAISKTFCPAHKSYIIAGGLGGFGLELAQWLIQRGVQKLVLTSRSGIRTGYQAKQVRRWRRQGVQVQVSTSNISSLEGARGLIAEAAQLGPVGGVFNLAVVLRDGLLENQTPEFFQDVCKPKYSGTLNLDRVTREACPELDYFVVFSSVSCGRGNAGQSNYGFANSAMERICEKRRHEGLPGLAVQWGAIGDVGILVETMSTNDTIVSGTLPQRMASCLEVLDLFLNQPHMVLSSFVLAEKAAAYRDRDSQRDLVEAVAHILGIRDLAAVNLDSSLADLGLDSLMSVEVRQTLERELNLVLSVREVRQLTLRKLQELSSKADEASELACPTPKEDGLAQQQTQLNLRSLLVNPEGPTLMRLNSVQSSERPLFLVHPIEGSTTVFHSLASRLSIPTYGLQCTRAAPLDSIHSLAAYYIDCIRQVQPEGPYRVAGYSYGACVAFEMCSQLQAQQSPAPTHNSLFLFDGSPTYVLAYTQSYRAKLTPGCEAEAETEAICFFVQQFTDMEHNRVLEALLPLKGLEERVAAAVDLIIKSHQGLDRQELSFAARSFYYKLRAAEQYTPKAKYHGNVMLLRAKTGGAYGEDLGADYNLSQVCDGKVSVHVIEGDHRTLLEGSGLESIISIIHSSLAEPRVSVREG

Turning to `CC(C)(c1cc(Br)c(O)c(Br)c1)c1cc(Br)c(O)c(Br)c1`, the AC50 in [1] is 4.87 µM (active); in [2], 92.5 µM (active); in [5], 92.3 µM (active); in [6], 47.8 µM (active). In addition, the result in [3], in assay [4], in [7], in assay [8] and in assay [9] was inactive.
For `O=C1CCC(C2CCCCC2)CC1`, the call in assay [1], in assay [2], in [3], in [4], in assay [5] and in [8] was inactive. Moreover, the AC50 in assay [9] was 50 µM (active).
Regarding `CCOC(=O)O[C@H](C)OC(=O)c1ccc2c(c1)cc(C(=O)NC1CCN(C(C)C)CC1)n2Cc1cc(-c2ccc(Cl)s2)on1`, the outcome in [2], in [3], in assay [4], in assay [5], in assay [6] and in assay [7] was inactive. For the same molecule, the result in [8] was inactive. Besides, the AC50 in [9] is 65.2 µM (active).
For `O=c1c(-c2ccc(O)cc2)coc2cc(O)cc(O)c12`, the AC50 in [1] was 12.4 µM (active). Further, the molecule was called inactive in assay [2], in assay [3], in assay [4], in assay [5], in [7] and in [8]. In assay [9], the molecule was classed as inactive.
For `NCc1cccc(C2CCN(C(=O)c3ccc(C#Cc4ccccc4F)o3)CC2)c1`, the call in assay [2], in assay [4] and in [5] was inactive. Also, the AC50 in assay [3] is 50 µM (active); in [7], 50 µM (active); in assay [8], 82.7 µM (active); in assay [9], 12.7 µM (active).
As to `CCCOC(=O)c1cc(O)c(O)c(O)c1`, the molecule was called inactive in assay [2], in assay [3], in [4], in assay [5], in assay [6] and in [7]. In addition, in [9], the half-maximal activity concentration (AC50) is 10.1 µM (active).
Consider `OCCO`, for which the outcome in [3], in assay [4], in assay [5], in assay [7], in assay [8] and in assay [9] was inactive.
With `CC(O)CC(C)(C)O` (centres undefined), the molecule was called inactive in [2], in assay [3], in [5], in assay [7], in assay [8] and in [9].
For `CC1(C)NC(=O)N(c2ccc([N+](=O)[O-])c(C(F)(F)F)c2)C1=O`, the call in assay [2], in [3] and in [9] was inactive. Besides, the AC50 was 80.8 µM (active) in [5] and 76.6 µM (active) in assay [8].
With `CCN(CC)C(=O)c1cc(S(=O)(=O)Cc2ccccc2)c(N2CCC(c3ccccc3)CC2)cc1N(CC)CCN(C)C`, the AC50 in assay [2] was 30.3 µM (active); in assay [3], 4.87 µM (active); in assay [7], 30.2 µM (active); in [8] it was 29.4 µM (active); in assay [9], 7.21 µM (active). Also, the molecule was called inactive in assay [4], in assay [5] and in assay [6].
Take `Cc1ccc(C(C)C)cc1`: the molecule was called inactive in assay [2], in assay [3], in assay [5], in [6], in assay [7] and in assay [8]. In assay [9], the AC50 was 74.9 µM (active).
Take `c1ccc2n[nH]nc2c1`: the molecule was called inactive in [2], in [3], in assay [4], in [5], in [7] and in assay [8]. In addition, in assay [9], the molecule was classed as inactive.
For the molecule `CC(C)(O)c1ccc(CNC(=O)c2cccnc2Oc2ccc3nonc3c2)cc1`, the result in assay [2], in assay [3], in assay [4], in assay [5], in assay [6] and in assay [7] was inactive. Further, the outcome in assay [8] was inactive. Besides, in assay [9], the AC50 was 34.7 µM (active).
On to `O=C(O)Cc1cc(I)c(Oc2ccc(O)c(I)c2)c(I)c1`, for which the AC50 is 88.6 µM (active) in assay [2]; 50 µM (active) in [3]; 82.7 µM (active) in assay [5]; 9.92 µM (active) in assay [7]; 91.2 µM (active) in assay [8]. Moreover, the outcome in assay [4] and in assay [9] was inactive.
As for `COc1ccc2cc(S(=O)(=O)N[C@H](CC(=O)N[C@H](Cc3ccc(CN4[C@H](C)CCC[C@@H]4C)cc3)C(=O)N(C)C(C)C)c3ccc4c(c3)OCO4)ccc2c1`, the AC50 in [2] was 15.1 µM (active); in assay [7], 17.7 µM (active); in assay [8], 17.3 µM (active); in [9] it was 24.4 µM (active). In addition, the call in assay [3], in [5] and in [6] was inactive.
For `CCCCCCCCCC(=O)O`, the result in assay [2], in [3], in [4], in assay [5], in assay [7] and in assay [8] was inactive. The AC50 in assay [9] was 70.9 µM (active).
In the case of `c1ccc2ccccc2c1`, the molecule was called inactive in [2], in [3], in [4], in [5], in assay [7] and in assay [8]. In addition, the call in assay [9] was inactive.
Consider `CC/C(=C(/CC)c1ccc(O)cc1)c1ccc(O)cc1`, for which the AC50 is 50 µM (active) in assay [2]; 50 µM (active) in assay [3]; 80.3 µM (active) in [6]; 91.7 µM (active) in assay [7]; 92.4 µM (active) in [8]. Also, the molecule was classed as inactive in [5] and in [9].
Take `CCCCCCCCCCCO`: the call in [2], in [3], in [4], in [5], in assay [7] and in [8] was inactive. Moreover, in [9], the call was inactive.
Turning to `CCCCOC(=O)CC(CC(=O)OCCCC)(OC(C)=O)C(=O)OCCCC`, the result in [2], in assay [3], in [4], in assay [5], in assay [7] and in assay [8] was inactive. Also, the call in assay [9] was inactive.
As for `O=c1[nH]sc2ccccc12`, the molecule was classed as inactive in assay [2], in assay [3], in assay [5], in [6], in [7] and in assay [8]. For the same molecule, the AC50 in assay [9] was 64.5 µM (active).

The values are drawn from PubChem BioAssay (EPA / NIEHS).
